# What was measured:
# Test in all cases: fluorescence anisotropy; 10 mM Tris-HEPES pH 7.5, 8% Ficoll, 0.05% NP-40, 135 mM KCl, 15 mM NaCl, 1 mM DTT, 0.1 mg/mL BSA; 2 nM DNA or 3 nM RNA; low values mean tight binding
# Conditions in all cases: protein: recombinant; tags: N-terminal His6 and thrombin site, not removed; label: FAM; only (+) strand given; dsDNA, one strand shown
# [1] = molecular target: Sox2-HMG (His6 retained) E78A (Homo sapiens, UniProt P48431 38-121, E78A)
# Procedure, shortened: (§1)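 Dissociation constants, fit in Kaleidagraph, are reported relative to wild type as a mutant-to-wild-type ratio. They come from polarization readings on a CLARIOstar after alanine-substituted Sox2-HMG domains, made by site-directed mutagenesis and Ni-NTA purified with the His6 tag retained, were titrated against 2 nM fluorescein-labeled DNA or 3 nM fluorescein-labeled RNA. Binding took place in Tris-HEPES pH 7.5 buffer for at least 1 h, and titrations were done in triplicate with three reads each.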
# [2] = molecular target: Sox2-HMG (His6 retained) S72A (Homo sapiens, UniProt P48431 38-121, S72A)
# Procedure, shortened: as §1
# [3] = molecular target: Sox2-HMG (His6 retained) E104A (Homo sapiens, UniProt P48431 38-121, E104A)
# Procedure, shortened: as §1
# [4] = molecular target: Sox2-HMG (His6 retained) K58A (Homo sapiens, UniProt P48431 38-121, K58A)
# Procedure, shortened: as §1
# [5] = molecular target: Sox2-HMG (His6 retained) H67A (Homo sapiens, UniProt P48431 38-121, H67A)
# Procedure, shortened: as §1
# [6] = molecular target: Sox2-HMG (His6 retained) K42A (Homo sapiens, UniProt P48431 38-121, K42A)
# Procedure, shortened: as §1
# [7] = molecular target: Sox2-HMG (His6 retained) M45A (Homo sapiens, UniProt P48431 38-121, M45A)
# Procedure, shortened: as §1
# [8] = molecular target: Sox2-HMG (His6 retained) N63A (Homo sapiens, UniProt P48431 38-121, N63A)
# Procedure, shortened: as §1
# [9] = molecular target: Sox2-HMG (His6 retained) K115A (Homo sapiens, UniProt P48431 38-121, K115A)
# Procedure, shortened: as §1
# [10] = molecular target: Sox2-HMG (His6 retained) E70A (Homo sapiens, UniProt P48431 38-121, E70A)
# Procedure, shortened: as §1
# [11] = molecular target: Sox2-HMG (His6 retained) K87A (Homo sapiens, UniProt P48431 38-121, K87A)
# Procedure, shortened: as §1
# [12] = molecular target: Sox2-HMG (His6 retained) W79A (Homo sapiens, UniProt P48431 38-121, W79A)
# Procedure, shortened: as §1
# [13] = molecular target: Sox2-HMG (His6 retained) E62A (Homo sapiens, UniProt P48431 38-121, E62A)
# Procedure, shortened: as §1
# [14] = molecular target: Sox2-HMG (His6 retained) R114A (Homo sapiens, UniProt P48431 38-121, R114A)
# Procedure, shortened: as §1
# [15] = molecular target: Sox2-HMG (His6 retained) S69A (Homo sapiens, UniProt P48431 38-121, S69A)
# Procedure, shortened: as §1
# [16] = molecular target: Sox2-HMG (His6 retained) R96A (Homo sapiens, UniProt P48431 38-121, R96A)
# Procedure, shortened: as §1
# [17] = molecular target: Sox2-HMG (His6 retained) R40A (Homo sapiens, UniProt P48431 38-121, R40A)
# Procedure, shortened: as §1
# [18] = molecular target: Sox2-HMG (His6 retained) W51A (Homo sapiens, UniProt P48431 38-121, W51A)
# Procedure, shortened: as §1
# [19] = molecular target: Sox2-HMG (His6 retained) S83A (Homo sapiens, UniProt P48431 38-121, S83A)
# Procedure, shortened: as §1
# [20] = molecular target: Sox2-HMG (His6 retained) R111A (Homo sapiens, UniProt P48431 38-121, R111A)
# Procedure, shortened: as §1
# [21] = molecular target: Sox2-HMG (His6 retained) E84A (Homo sapiens, UniProt P48431 38-121, E84A)
# Procedure, shortened: as §1
# [22] = molecular target: Sox2-HMG (His6 retained) K95A (Homo sapiens, UniProt P48431 38-121, K95A)
# Procedure, shortened: as §1
# [23] = molecular target: Sox2-HMG (His6 retained) F48A (Homo sapiens, UniProt P48431 38-121, F48A)
# Procedure, shortened: as §1
# [24] = molecular target: Sox2-HMG (His6 retained) R74A (Homo sapiens, UniProt P48431 38-121, R74A)
# Procedure, shortened: as §1
# [25] = molecular target: Sox2-HMG (His6 retained) Q61A (Homo sapiens, UniProt P48431 38-121, Q61A)
# Procedure, shortened: as §1
# [26] = molecular target: Sox2-HMG (His6 retained) R88A (Homo sapiens, UniProt P48431 38-121, R88A)
# Procedure, shortened: as §1
# [27] = molecular target: Sox2-HMG (His6 retained) K73A (Homo sapiens, UniProt P48431 38-121, K73A)
# Procedure, shortened: as §1
# [28] = molecular target: Sox2-HMG (His6 retained) E86A (Homo sapiens, UniProt P48431 38-121, E86A)
# Procedure, shortened: as §1
# [29] = molecular target: Sox2-HMG (His6 retained) R53A (Homo sapiens, UniProt P48431 38-121, R53A)
# Procedure, shortened: as §1
# [30] = molecular target: Sox2-HMG (His6 retained) R113A (Homo sapiens, UniProt P48431 38-121, R113A)
# Procedure, shortened: as §1
# [31] = molecular target: Sox2-HMG (His6 retained) T85A (Homo sapiens, UniProt P48431 38-121, T85A)
# Procedure, shortened: as §1
# [32] = molecular target: Sox2-HMG (His6 retained) M49A (Homo sapiens, UniProt P48431 38-121, M49A)
# Procedure, shortened: as §1
# [33] = molecular target: Sox2-HMG (His6 retained) R56A (Homo sapiens, UniProt P48431 38-121, R56A)
# Procedure, shortened: as §1
# [34] = molecular target: Sox2-HMG (His6 retained) K80A (Homo sapiens, UniProt P48431 38-121, K80A)
# Procedure, shortened: as §1
# [35] = molecular target: Sox2-HMG (His6 retained) Y110A (Homo sapiens, UniProt P48431 38-121, Y110A)
# Procedure, shortened: as §1
# [36] = molecular target: Sox2-HMG (His6 retained) K103A (Homo sapiens, UniProt P48431 38-121, K103A)
# Procedure, shortened: as §1
# [37] = molecular target: Sox2-HMG (His6 retained) K109A (Homo sapiens, UniProt P48431 38-121, K109A)
# Procedure, shortened: as §1
# [38] = molecular target: Sox2-HMG (His6 retained) R43A (Homo sapiens, UniProt P48431 38-121, R43A)
# Procedure, shortened: as §1
# [39] = molecular target: Sox2-HMG (His6 retained) R57A (Homo sapiens, UniProt P48431 38-121, R57A)
# Procedure, shortened: as §1
# [40] = molecular target: Sox2-HMG (His6 retained) R98A (Homo sapiens, UniProt P48431 38-121, R98A)
# Procedure, shortened: as §1
# [41] = molecular target: Sox2-HMG (His6 retained) N68A (Homo sapiens, UniProt P48431 38-121, N68A)
# Procedure, shortened: as §1
# [42] = molecular target: Sox2-HMG (His6 retained) P112A (Homo sapiens, UniProt P48431 38-121, P112A)
# Procedure, shortened: as §1
# [43] = molecular target: Sox2-HMG (His6 retained) N46A (Homo sapiens, UniProt P48431 38-121, N46A)
# Procedure, shortened: as §1
# [44] = molecular target: Sox2-HMG (His6 retained) K65A (Homo sapiens, UniProt P48431 38-121, K65A)
# Procedure, shortened: as §1
# [45] = molecular target: Sox2-HMG (His6 retained) H101A (Homo sapiens, UniProt P48431 38-121, H101A)
# Procedure, shortened: as §1
# [46] = molecular target: Sox2-HMG (His6 retained) P64A (Homo sapiens, UniProt P48431 38-121, P64A)
# Procedure, shortened: as §1
# [47] = molecular target: Sox2-HMG (His6 retained) M66A (Homo sapiens, UniProt P48431 38-121, M66A)
# Procedure, shortened: as §1
# [48] = molecular target: Sox2-HMG (His6 retained) H105A (Homo sapiens, UniProt P48431 38-121, H105A)
# Procedure, shortened: as §1
# Sequence of Sox2-HMG (His6 retained) R57A (P48431 other isoform, or with tags, fused parts or gaps R57A | R57A R57A): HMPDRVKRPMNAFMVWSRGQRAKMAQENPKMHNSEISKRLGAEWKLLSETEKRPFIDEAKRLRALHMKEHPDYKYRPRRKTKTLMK
# Sequence of Sox2-HMG (His6 retained) K80A (P48431 other isoform, or with tags, fused parts or gaps K80A | K80A K80A): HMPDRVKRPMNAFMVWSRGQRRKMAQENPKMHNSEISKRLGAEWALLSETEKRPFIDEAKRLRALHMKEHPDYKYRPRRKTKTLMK
# Sequence of Sox2-HMG (His6 retained) F48A (P48431 other isoform, or with tags, fused parts or gaps F48A | F48A F48A): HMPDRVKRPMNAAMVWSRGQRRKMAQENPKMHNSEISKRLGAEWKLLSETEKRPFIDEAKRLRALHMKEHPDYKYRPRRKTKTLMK
# Sequence of Sox2-HMG (His6 retained) E84A (P48431 other isoform, or with tags, fused parts or gaps E84A | E84A E84A): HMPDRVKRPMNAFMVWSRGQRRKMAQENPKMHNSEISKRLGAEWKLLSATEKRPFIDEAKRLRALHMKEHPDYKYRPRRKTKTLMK
# Sequence of Sox2-HMG (His6 retained) Q61A (P48431 other isoform, or with tags, fused parts or gaps Q61A | Q61A Q61A): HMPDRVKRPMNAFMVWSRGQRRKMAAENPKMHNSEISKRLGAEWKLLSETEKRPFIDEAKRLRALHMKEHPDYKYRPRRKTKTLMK
# Sequence of Sox2-HMG (His6 retained) K87A (P48431 other isoform, or with tags, fused parts or gaps K87A | K87A K87A): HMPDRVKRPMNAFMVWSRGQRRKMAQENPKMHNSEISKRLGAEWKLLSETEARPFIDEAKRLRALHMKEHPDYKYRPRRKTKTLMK
# Sequence of Sox2-HMG (His6 retained) E62A (P48431 other isoform, or with tags, fused parts or gaps E62A | E62A E62A): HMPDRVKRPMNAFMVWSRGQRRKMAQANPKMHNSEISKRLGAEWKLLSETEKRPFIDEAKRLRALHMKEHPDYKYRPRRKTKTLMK
# Sequence of Sox2-HMG (His6 retained) Y110A (P48431 other isoform, or with tags, fused parts or gaps Y110A | Y110A Y110A): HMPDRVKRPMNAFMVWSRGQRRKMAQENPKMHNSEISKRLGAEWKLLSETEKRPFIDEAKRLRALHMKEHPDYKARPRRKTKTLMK
# Sequence of Sox2-HMG (His6 retained) M45A (P48431 other isoform, or with tags, fused parts or gaps M45A | M45A M45A): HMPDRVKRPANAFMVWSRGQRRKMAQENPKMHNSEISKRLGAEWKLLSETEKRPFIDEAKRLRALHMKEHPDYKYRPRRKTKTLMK
# Sequence of Sox2-HMG (His6 retained) K115A (P48431 other isoform, or with tags, fused parts or gaps K115A | K115A K115A): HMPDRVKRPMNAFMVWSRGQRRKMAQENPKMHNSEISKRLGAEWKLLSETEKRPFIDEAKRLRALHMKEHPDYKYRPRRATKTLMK
# Sequence of Sox2-HMG (His6 retained) K58A (P48431 other isoform, or with tags, fused parts or gaps K58A | K58A K58A): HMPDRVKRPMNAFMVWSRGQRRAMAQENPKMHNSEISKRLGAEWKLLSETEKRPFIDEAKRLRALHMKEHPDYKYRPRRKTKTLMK
# Sequence of Sox2-HMG (His6 retained) P64A (P48431 other isoform, or with tags, fused parts or gaps P64A | P64A P64A): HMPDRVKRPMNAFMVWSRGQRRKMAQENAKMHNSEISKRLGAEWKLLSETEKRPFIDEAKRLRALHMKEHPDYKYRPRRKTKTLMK
# Sequence of Sox2-HMG (His6 retained) K95A (P48431 other isoform, or with tags, fused parts or gaps K95A | K95A K95A): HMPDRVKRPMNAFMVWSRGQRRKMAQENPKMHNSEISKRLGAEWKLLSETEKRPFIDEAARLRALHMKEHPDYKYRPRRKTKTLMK
# Sequence of Sox2-HMG (His6 retained) R111A (P48431 other isoform, or with tags, fused parts or gaps R111A | R111A R111A): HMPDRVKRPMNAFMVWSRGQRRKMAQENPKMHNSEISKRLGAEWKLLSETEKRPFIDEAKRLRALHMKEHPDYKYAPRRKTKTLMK
# Sequence of Sox2-HMG (His6 retained) R113A (P48431 other isoform, or with tags, fused parts or gaps R113A | R113A R113A): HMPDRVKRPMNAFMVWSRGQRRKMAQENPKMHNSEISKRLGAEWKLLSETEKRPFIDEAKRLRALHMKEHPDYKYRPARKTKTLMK
# Sequence of Sox2-HMG (His6 retained) E78A (P48431 other isoform, or with tags, fused parts or gaps E78A | E78A E78A): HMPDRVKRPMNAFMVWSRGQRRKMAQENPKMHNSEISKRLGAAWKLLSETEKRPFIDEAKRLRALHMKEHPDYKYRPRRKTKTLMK
# Sequence of Sox2-HMG (His6 retained) K65A (P48431 other isoform, or with tags, fused parts or gaps K65A | K65A K65A): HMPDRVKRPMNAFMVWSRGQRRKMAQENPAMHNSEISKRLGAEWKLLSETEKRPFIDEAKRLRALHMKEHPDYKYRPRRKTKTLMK
# Sequence of Sox2-HMG (His6 retained) R56A (P48431 other isoform, or with tags, fused parts or gaps R56A | R56A R56A): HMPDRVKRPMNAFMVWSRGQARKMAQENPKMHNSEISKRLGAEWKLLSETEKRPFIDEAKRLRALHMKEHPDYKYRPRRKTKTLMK
# Sequence of Sox2-HMG (His6 retained) E70A (P48431 other isoform, or with tags, fused parts or gaps E70A | E70A E70A): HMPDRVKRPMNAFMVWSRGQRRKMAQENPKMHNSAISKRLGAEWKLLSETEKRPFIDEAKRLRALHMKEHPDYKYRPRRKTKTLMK
# Sequence of Sox2-HMG (His6 retained) R114A (P48431 other isoform, or with tags, fused parts or gaps R114A | R114A R114A): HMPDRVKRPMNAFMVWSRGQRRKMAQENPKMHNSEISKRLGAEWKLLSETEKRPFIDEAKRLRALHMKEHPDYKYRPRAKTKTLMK
# Sequence of Sox2-HMG (His6 retained) N68A (P48431 other isoform, or with tags, fused parts or gaps N68A | N68A N68A): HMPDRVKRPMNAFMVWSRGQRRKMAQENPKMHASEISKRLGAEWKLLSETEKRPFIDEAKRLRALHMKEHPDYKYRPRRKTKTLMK
# Sequence of Sox2-HMG (His6 retained) T85A (P48431 other isoform, or with tags, fused parts or gaps T85A | T85A T85A): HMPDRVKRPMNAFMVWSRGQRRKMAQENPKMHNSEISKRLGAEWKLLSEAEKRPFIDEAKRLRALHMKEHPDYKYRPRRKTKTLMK
# Sequence of Sox2-HMG (His6 retained) M66A (P48431 other isoform, or with tags, fused parts or gaps M66A | M66A M66A): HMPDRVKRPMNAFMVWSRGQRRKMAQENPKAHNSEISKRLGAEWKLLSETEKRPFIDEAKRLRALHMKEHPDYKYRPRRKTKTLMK
# Sequence of Sox2-HMG (His6 retained) R40A (P48431 other isoform, or with tags, fused parts or gaps R40A | R40A R40A): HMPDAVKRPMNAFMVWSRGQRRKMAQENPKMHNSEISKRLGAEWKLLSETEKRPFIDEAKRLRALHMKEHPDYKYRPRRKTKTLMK
# Sequence of Sox2-HMG (His6 retained) K103A (P48431 other isoform, or with tags, fused parts or gaps K103A | K103A K103A): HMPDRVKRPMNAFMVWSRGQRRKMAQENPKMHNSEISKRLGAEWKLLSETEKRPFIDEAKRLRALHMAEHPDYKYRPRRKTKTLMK
# Sequence of Sox2-HMG (His6 retained) H105A (P48431 other isoform, or with tags, fused parts or gaps H105A | H105A H105A): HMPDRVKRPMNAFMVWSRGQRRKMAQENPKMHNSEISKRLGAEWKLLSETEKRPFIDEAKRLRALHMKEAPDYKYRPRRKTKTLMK
# Sequence of Sox2-HMG (His6 retained) K42A (P48431 other isoform, or with tags, fused parts or gaps K42A | K42A K42A): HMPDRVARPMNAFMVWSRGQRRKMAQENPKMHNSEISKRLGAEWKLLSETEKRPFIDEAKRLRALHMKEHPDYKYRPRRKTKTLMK
# Sequence of Sox2-HMG (His6 retained) R74A (P48431 other isoform, or with tags, fused parts or gaps R74A | R74A R74A): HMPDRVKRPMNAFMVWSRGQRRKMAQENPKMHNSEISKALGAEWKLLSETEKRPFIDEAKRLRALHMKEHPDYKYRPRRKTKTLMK
# Sequence of Sox2-HMG (His6 retained) M49A (P48431 other isoform, or with tags, fused parts or gaps M49A | M49A M49A): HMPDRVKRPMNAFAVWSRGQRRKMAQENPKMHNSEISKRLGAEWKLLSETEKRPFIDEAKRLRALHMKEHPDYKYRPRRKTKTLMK
# Sequence of Sox2-HMG (His6 retained) E104A (P48431 other isoform, or with tags, fused parts or gaps E104A | E104A E104A): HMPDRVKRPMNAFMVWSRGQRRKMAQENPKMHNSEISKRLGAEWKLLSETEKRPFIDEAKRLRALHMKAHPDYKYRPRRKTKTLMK
# Sequence of Sox2-HMG (His6 retained) W51A (P48431 other isoform, or with tags, fused parts or gaps W51A | W51A W51A): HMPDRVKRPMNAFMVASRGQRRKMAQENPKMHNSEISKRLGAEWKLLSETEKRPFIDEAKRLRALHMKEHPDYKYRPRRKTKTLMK
# Sequence of Sox2-HMG (His6 retained) R88A (P48431 other isoform, or with tags, fused parts or gaps R88A | R88A R88A): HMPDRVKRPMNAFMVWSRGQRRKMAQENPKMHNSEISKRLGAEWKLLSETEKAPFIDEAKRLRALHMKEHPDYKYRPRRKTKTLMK
# Sequence of Sox2-HMG (His6 retained) K109A (P48431 other isoform, or with tags, fused parts or gaps K109A | K109A K109A): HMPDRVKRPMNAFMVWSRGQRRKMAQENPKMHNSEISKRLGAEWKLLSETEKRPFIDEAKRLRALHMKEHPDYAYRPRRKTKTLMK
# Sequence of Sox2-HMG (His6 retained) K73A (P48431 other isoform, or with tags, fused parts or gaps K73A | K73A K73A): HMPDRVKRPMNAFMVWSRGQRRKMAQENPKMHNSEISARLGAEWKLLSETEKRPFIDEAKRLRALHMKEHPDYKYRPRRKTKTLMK
# Sequence of Sox2-HMG (His6 retained) N46A (P48431 other isoform, or with tags, fused parts or gaps N46A | N46A N46A): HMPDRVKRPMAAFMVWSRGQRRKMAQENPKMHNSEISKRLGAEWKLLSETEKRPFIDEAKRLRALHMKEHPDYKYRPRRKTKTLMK
# Sequence of Sox2-HMG (His6 retained) R53A (P48431 other isoform, or with tags, fused parts or gaps R53A | R53A R53A): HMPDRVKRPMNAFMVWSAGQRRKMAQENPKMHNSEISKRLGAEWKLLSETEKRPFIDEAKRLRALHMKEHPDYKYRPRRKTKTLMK
# Sequence of Sox2-HMG (His6 retained) S83A (P48431 other isoform, or with tags, fused parts or gaps S83A | S83A S83A): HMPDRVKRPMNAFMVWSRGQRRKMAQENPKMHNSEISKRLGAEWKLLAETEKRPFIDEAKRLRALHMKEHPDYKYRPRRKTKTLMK
# Sequence of Sox2-HMG (His6 retained) S72A (P48431 other isoform, or with tags, fused parts or gaps S72A | S72A S72A): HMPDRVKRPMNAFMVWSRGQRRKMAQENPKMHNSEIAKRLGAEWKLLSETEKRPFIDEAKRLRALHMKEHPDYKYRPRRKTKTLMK
# Sequence of Sox2-HMG (His6 retained) R98A (P48431 other isoform, or with tags, fused parts or gaps R98A | R98A R98A): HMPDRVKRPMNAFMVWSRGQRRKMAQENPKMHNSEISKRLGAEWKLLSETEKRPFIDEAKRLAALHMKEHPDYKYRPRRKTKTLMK
# Sequence of Sox2-HMG (His6 retained) E86A (P48431 other isoform, or with tags, fused parts or gaps E86A | E86A E86A): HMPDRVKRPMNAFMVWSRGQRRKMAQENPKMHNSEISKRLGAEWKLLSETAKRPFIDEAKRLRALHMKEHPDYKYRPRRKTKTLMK
# Sequence of Sox2-HMG (His6 retained) N63A (P48431 other isoform, or with tags, fused parts or gaps N63A | N63A N63A): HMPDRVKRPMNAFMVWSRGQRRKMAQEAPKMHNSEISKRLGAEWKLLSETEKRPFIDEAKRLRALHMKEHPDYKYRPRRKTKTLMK
# Sequence of Sox2-HMG (His6 retained) W79A (P48431 other isoform, or with tags, fused parts or gaps W79A | W79A W79A): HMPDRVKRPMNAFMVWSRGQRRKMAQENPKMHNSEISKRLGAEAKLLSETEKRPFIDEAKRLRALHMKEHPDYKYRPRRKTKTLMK
# Sequence of Sox2-HMG (His6 retained) S69A (P48431 other isoform, or with tags, fused parts or gaps S69A | S69A S69A): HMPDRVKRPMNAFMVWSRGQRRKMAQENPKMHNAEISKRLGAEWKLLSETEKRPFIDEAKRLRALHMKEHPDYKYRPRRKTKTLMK
# Sequence of Sox2-HMG (His6 retained) R96A (P48431 other isoform, or with tags, fused parts or gaps R96A | R96A R96A): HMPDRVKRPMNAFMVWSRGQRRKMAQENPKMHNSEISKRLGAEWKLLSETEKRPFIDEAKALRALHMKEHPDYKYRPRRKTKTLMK
# Sequence of Sox2-HMG (His6 retained) P112A (P48431 other isoform, or with tags, fused parts or gaps P112A | P112A P112A): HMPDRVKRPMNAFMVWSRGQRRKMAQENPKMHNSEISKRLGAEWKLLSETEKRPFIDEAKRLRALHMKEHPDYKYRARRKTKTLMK
# Sequence of Sox2-HMG (His6 retained) H67A (P48431 other isoform, or with tags, fused parts or gaps H67A | H67A H67A): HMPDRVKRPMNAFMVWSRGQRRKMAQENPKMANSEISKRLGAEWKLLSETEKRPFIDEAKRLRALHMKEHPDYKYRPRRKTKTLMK
sequence,measurement,setting,value
CGCGCCTTTGTTCCCGGGT,binding signal,[1],2.2 ± 1 Kd(mutant)/Kd(WT)
same,binding signal,[2],1.4 ± 0.4 Kd(mutant)/Kd(WT)
same,binding signal,[3],1.1 ± 0.3 Kd(mutant)/Kd(WT)
same,binding signal,[4],1.1 ± 0.5 Kd(mutant)/Kd(WT)
same,binding signal,[5],2.4 ± 0.7 Kd(mutant)/Kd(WT)
same,binding signal,[6],2.8 ± 1.8 Kd(mutant)/Kd(WT)
same,binding signal,[7],1.4 ± 0.7 Kd(mutant)/Kd(WT)
same,binding signal,[8],2.9 ± 1.4 Kd(mutant)/Kd(WT)
same,binding signal,[9],5.8 ± 1 Kd(mutant)/Kd(WT)
same,binding signal,[10],0.7 ± 0.4 Kd(mutant)/Kd(WT)
same,binding signal,[11],9.3 ± 1.4 Kd(mutant)/Kd(WT)
same,binding signal,[12],490 ± 20 Kd(mutant)/Kd(WT)
same,binding signal,[13],0.6 ± 0.3 Kd(mutant)/Kd(WT)
same,binding signal,[14],6.1 ± 2.2 Kd(mutant)/Kd(WT)
same,binding signal,[15],1.1 ± 0.5 Kd(mutant)/Kd(WT)
same,binding signal,[16],1.6 ± 1.1 Kd(mutant)/Kd(WT)
same,binding signal,[17],2 ± 1.9 Kd(mutant)/Kd(WT)
same,binding signal,[18],17 ± 2.8 Kd(mutant)/Kd(WT)
same,binding signal,[19],0.9 ± 0.2 Kd(mutant)/Kd(WT)
same,binding signal,[20],3 ± 0.8 Kd(mutant)/Kd(WT)
same,binding signal,[21],1.6 ± 0.3 Kd(mutant)/Kd(WT)
same,binding signal,[22],1.1 ± 1.1 Kd(mutant)/Kd(WT)
same,binding signal,[23],420 ± 120 Kd(mutant)/Kd(WT)
same,binding signal,[24],0.7 ± 0.4 Kd(mutant)/Kd(WT)
same,binding signal,[25],0.6 ± 0.2 Kd(mutant)/Kd(WT)
same,binding signal,[26],1.3 ± 0.7 Kd(mutant)/Kd(WT)
same,binding signal,[27],3 ± 0.6 Kd(mutant)/Kd(WT)
same,binding signal,[28],0.8 ± 0.1 Kd(mutant)/Kd(WT)
same,binding signal,[29],0.7 ± 0.2 Kd(mutant)/Kd(WT)
same,binding signal,[30],0.6 ± 0.5 Kd(mutant)/Kd(WT)
same,binding signal,[31],2.8 ± 0.3 Kd(mutant)/Kd(WT)
same,binding signal,[32],30 ± 5.4 Kd(mutant)/Kd(WT)
same,binding signal,[33],190 ± 70 Kd(mutant)/Kd(WT)
same,binding signal,[34],2.8 ± 0.9 Kd(mutant)/Kd(WT)
same,binding signal,[35],7.5 ± 3.5 Kd(mutant)/Kd(WT)
same,binding signal,[36],1.4 ± 1.3 Kd(mutant)/Kd(WT)
same,binding signal,[37],3.2 ± 0.8 Kd(mutant)/Kd(WT)
same,binding signal,[38],8.5 ± 2.2 Kd(mutant)/Kd(WT)
same,binding signal,[39],0.8 ± 0.3 Kd(mutant)/Kd(WT)
same,binding signal,[40],0.8 ± 0.5 Kd(mutant)/Kd(WT)
same,binding signal,[41],1.1 ± 0.5 Kd(mutant)/Kd(WT)
same,binding signal,[42],2.7 ± 1.2 Kd(mutant)/Kd(WT)
same,binding signal,[43],15 ± 8.4 Kd(mutant)/Kd(WT)
same,binding signal,[44],8.5 ± 1 Kd(mutant)/Kd(WT)
same,binding signal,[45],1.9 ± 0.2 Kd(mutant)/Kd(WT)
same,binding signal,[46],2.6 ± 0.1 Kd(mutant)/Kd(WT)
same,binding signal,[47],1.8 ± 0.9 Kd(mutant)/Kd(WT)
same,binding signal,[48],1.7 ± 1.9 Kd(mutant)/Kd(WT)
